# Results as given in ChEMBL document CHEMBL1961873, “Compounds: GSK PKIS; Assays: Nanosyn kinase panel” (2012).
# Columns and labels:
# [1] = target: T1, Inhibitor of nuclear factor kappa-B kinase subunit epsilon (Homo sapiens) (UniProt Q14164); conditions: at 1 µM;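 also: reported values are averaged percent inhibition figures against human IKKε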
# T1 sequence (whole entry): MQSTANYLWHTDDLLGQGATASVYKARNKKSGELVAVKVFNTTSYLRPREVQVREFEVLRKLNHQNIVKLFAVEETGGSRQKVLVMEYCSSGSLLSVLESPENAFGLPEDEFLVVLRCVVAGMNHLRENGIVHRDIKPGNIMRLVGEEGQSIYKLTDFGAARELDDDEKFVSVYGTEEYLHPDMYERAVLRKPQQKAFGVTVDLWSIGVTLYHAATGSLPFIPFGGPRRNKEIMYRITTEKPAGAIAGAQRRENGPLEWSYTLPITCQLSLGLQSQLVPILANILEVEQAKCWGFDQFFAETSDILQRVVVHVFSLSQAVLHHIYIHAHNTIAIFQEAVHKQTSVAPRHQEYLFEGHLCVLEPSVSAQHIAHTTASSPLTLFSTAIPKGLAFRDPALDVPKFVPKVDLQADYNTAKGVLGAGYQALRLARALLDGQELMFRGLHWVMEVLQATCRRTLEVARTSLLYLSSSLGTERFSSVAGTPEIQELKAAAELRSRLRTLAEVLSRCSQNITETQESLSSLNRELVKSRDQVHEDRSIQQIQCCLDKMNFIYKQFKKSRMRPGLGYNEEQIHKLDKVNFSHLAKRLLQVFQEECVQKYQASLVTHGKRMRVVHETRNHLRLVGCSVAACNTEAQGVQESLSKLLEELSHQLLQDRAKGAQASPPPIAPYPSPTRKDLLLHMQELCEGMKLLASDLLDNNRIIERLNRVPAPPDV
# [2] = target: T2, Serine/threonine-protein kinase Nek1 (Homo sapiens) (UniProt Q96PY6); conditions: at 0.1 µM
# T2 sequence (whole entry): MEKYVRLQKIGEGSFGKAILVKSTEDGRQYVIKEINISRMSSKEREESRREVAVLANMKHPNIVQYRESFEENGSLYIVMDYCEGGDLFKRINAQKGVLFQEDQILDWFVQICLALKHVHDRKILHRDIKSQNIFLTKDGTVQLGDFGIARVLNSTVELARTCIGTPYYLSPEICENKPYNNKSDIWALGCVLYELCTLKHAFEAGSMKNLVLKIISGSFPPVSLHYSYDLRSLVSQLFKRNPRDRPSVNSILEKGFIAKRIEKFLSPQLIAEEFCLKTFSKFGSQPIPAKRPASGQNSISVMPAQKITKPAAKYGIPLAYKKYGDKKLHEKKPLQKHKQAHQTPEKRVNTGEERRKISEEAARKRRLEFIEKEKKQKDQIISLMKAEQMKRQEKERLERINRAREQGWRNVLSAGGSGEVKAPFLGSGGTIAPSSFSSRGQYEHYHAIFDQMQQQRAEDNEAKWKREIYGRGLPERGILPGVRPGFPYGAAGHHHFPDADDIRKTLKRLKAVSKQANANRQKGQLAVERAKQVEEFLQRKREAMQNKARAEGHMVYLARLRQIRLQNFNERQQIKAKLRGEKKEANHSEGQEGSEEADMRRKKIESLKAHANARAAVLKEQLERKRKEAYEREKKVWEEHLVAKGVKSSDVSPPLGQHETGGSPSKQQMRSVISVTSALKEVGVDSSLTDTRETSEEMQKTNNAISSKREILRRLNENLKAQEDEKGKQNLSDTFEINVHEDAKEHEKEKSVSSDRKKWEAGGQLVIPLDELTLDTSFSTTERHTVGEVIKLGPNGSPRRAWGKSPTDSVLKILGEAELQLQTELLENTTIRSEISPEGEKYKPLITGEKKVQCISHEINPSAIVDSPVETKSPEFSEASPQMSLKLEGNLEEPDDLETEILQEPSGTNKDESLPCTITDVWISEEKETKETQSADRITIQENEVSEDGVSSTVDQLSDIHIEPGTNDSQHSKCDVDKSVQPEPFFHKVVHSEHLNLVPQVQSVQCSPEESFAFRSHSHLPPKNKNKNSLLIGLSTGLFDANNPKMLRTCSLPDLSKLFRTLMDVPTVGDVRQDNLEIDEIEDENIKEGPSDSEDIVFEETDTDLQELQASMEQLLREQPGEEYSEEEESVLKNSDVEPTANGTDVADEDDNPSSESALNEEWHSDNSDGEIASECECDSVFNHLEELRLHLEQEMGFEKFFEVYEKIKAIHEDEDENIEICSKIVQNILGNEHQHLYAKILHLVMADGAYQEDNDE
# [3] = target: T2, Serine/threonine-protein kinase Nek1 (Homo sapiens); conditions: at 1 µM
# [4] = target: T3, Serine/threonine-protein kinase Nek2 (Homo sapiens) (UniProt P51955); conditions: at 0.1 µM
# T3 sequence (whole entry): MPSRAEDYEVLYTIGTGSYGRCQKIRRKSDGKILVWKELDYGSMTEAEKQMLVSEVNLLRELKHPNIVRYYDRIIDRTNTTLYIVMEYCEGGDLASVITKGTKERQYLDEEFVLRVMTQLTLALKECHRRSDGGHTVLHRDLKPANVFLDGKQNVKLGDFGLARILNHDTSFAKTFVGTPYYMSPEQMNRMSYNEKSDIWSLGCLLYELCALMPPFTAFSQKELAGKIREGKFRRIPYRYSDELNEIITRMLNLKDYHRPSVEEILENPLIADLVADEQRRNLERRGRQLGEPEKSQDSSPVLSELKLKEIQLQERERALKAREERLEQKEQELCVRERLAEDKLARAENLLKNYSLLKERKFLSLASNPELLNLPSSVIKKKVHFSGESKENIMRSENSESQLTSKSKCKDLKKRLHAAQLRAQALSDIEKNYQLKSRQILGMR
# [5] = target: T3, Serine/threonine-protein kinase Nek2 (Homo sapiens); conditions: at 1 µM
# [6] = target: Serine/threonine-protein kinase Nek6 (Homo sapiens) (UniProt Q9HC98); conditions: at 0.1 µM
# [7] = target: Serine/threonine-protein kinase Nek6 (Homo sapiens) (UniProt Q9HC98); conditions: at 1 µM
# [8] = target: Serine/threonine-protein kinase Nek7 (Homo sapiens) (UniProt Q8TDX7); conditions: at 0.1 µM
# [9] = target: Serine/threonine-protein kinase Nek7 (Homo sapiens) (UniProt Q8TDX7); conditions: at 1 µM
# [10] = target: T4, Serine/threonine-protein kinase Nek9 (Homo sapiens) (UniProt Q8TD19); conditions: at 0.1 µM
# T4 sequence (whole entry): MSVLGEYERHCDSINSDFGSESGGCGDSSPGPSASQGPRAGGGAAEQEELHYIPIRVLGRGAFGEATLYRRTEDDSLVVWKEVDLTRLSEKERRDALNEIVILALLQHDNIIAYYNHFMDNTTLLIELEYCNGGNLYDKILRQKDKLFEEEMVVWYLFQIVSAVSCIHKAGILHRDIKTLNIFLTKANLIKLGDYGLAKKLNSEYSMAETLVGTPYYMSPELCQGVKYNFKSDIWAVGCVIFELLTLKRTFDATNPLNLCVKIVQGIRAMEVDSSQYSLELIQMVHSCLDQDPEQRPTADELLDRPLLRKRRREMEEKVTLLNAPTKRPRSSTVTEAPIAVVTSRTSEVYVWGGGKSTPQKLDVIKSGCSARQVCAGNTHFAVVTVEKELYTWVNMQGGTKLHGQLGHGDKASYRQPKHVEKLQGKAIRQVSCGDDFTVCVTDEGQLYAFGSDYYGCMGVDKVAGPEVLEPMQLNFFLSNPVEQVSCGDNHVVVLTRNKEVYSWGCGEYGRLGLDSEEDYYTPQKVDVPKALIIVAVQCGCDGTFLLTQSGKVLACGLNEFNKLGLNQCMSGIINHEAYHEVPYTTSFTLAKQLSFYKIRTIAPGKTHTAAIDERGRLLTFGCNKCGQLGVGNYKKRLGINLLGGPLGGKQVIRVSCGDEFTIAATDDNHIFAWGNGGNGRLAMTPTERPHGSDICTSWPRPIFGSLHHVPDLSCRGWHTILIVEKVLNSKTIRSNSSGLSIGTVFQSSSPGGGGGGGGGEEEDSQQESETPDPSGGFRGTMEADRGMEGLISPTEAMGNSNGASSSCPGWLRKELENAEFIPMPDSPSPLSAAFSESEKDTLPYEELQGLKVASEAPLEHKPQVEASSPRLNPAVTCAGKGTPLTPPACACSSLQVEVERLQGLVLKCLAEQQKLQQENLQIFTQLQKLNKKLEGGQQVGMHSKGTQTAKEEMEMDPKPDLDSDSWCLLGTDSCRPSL
# [11] = target: T4, Serine/threonine-protein kinase Nek9 (Homo sapiens); conditions: at 1 µM
# [12] = target: Serine/threonine-protein kinase PLK1 (Homo sapiens) (UniProt P53350); conditions: at 0.1 µM
# [13] = target: Serine/threonine-protein kinase PLK1 (Homo sapiens) (UniProt P53350); conditions: at 1 µM
# [14] = target: T5, Dual specificity protein kinase TTK (Homo sapiens) (UniProt P33981); conditions: at 0.1 µM
# T5 sequence (whole entry): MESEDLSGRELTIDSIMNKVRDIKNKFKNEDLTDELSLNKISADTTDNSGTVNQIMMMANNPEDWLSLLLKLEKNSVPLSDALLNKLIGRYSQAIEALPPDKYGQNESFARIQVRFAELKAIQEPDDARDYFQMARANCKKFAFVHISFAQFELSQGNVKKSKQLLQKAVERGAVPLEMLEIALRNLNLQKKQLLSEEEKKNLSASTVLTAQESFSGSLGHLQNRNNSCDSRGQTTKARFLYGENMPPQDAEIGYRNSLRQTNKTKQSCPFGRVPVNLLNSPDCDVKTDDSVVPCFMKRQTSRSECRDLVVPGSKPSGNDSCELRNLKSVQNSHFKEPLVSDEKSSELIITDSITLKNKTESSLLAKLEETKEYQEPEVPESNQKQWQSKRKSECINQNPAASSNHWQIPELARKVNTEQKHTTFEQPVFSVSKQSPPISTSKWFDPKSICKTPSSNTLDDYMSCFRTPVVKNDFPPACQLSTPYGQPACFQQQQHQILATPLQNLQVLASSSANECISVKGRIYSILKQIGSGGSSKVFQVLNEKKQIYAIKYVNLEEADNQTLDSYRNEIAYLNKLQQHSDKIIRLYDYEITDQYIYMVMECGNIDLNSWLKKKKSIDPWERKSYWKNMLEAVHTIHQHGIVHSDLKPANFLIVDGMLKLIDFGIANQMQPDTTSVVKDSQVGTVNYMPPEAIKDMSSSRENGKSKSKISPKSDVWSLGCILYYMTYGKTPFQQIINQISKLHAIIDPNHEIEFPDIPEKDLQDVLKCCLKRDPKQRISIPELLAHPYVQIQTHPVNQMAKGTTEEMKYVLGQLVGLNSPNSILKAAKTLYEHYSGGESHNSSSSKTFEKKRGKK
# [15] = test system: T6, Receptor-type tyrosine-protein kinase FLT3 (Homo sapiens), P36888 [D835Y]; conditions: at 1 µM
# T6 sequence (whole entry): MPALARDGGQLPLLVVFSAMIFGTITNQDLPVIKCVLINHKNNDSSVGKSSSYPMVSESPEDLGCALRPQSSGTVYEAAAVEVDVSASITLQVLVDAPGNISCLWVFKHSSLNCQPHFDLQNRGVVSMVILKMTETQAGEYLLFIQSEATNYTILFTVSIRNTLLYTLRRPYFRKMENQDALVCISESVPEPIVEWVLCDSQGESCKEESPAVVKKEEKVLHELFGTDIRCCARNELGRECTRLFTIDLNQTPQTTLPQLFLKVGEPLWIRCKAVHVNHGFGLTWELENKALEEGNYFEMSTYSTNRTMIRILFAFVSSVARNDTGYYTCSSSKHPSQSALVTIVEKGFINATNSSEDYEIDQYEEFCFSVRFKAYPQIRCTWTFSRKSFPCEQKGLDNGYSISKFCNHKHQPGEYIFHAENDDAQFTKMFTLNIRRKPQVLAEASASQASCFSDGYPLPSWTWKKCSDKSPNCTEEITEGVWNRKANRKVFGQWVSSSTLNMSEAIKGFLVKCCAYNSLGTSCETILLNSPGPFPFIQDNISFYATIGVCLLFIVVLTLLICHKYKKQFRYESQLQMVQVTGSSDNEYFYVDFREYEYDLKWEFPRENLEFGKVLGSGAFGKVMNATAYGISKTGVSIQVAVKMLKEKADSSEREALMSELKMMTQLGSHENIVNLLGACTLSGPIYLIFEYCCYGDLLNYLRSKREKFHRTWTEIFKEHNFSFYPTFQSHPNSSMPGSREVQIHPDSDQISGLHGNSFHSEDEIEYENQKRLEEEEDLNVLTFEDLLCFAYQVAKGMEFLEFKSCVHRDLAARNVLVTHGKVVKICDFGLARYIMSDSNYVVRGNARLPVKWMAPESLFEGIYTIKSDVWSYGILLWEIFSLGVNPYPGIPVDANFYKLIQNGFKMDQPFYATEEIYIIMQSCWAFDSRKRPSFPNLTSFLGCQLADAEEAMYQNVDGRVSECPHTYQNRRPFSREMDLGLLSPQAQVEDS
# [16] = target: Vascular endothelial growth factor receptor 3 (Homo sapiens) (UniProt P35916); conditions: at 0.1 µM
# [17] = target: Vascular endothelial growth factor receptor 3 (Homo sapiens) (UniProt P35916); conditions: at 1 µM
# [18] = target: Macrophage colony-stimulating factor 1 receptor (Homo sapiens) (UniProt P07333); conditions: at 0.1 µM
# [19] = target: Macrophage colony-stimulating factor 1 receptor (Homo sapiens) (UniProt P07333); conditions: at 1 µM
# [20] = target: Tyrosine-protein kinase Fyn (Homo sapiens) (UniProt P06241); conditions: at 0.1 µM
# Chain of Tyrosine-protein kinase Fyn (Homo sapiens) (P06241 2-537 limits assumed): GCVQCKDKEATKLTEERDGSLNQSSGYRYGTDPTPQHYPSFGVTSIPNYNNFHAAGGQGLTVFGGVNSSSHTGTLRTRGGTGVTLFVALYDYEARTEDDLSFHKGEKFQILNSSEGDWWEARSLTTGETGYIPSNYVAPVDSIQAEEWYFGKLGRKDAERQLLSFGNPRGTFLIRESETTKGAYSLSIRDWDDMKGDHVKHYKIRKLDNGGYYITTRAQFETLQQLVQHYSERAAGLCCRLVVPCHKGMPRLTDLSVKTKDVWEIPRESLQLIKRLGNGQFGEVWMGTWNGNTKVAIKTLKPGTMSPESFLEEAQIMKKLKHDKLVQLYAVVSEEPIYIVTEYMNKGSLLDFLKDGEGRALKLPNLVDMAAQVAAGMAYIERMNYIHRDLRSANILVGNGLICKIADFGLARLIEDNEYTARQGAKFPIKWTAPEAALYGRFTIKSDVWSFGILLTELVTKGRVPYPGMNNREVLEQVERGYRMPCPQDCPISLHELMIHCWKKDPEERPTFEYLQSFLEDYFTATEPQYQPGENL
# Chain of Serine/threonine-protein kinase Nek7 (Homo sapiens) (Q8TDX7 whole entry, looked up): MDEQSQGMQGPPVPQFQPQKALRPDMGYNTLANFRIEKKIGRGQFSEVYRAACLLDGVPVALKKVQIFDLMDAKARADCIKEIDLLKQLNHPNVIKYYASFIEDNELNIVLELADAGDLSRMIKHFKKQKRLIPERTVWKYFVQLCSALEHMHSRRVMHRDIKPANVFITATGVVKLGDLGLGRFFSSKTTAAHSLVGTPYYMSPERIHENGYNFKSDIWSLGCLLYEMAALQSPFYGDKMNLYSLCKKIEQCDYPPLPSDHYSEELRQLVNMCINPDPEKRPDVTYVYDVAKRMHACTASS
# Chain of Serine/threonine-protein kinase Nek6 (Homo sapiens) (Q9HC98 whole entry): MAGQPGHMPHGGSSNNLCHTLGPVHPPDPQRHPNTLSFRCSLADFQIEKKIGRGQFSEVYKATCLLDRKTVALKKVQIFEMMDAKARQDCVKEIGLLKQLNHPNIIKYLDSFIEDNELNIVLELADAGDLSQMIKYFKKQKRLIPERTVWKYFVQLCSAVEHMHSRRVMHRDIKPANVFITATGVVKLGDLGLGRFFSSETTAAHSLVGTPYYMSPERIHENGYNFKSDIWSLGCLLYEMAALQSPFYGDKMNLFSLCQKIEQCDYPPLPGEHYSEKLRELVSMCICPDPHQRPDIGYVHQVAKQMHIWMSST
# Chain of Macrophage colony-stimulating factor 1 receptor (Homo sapiens) (P07333 whole entry): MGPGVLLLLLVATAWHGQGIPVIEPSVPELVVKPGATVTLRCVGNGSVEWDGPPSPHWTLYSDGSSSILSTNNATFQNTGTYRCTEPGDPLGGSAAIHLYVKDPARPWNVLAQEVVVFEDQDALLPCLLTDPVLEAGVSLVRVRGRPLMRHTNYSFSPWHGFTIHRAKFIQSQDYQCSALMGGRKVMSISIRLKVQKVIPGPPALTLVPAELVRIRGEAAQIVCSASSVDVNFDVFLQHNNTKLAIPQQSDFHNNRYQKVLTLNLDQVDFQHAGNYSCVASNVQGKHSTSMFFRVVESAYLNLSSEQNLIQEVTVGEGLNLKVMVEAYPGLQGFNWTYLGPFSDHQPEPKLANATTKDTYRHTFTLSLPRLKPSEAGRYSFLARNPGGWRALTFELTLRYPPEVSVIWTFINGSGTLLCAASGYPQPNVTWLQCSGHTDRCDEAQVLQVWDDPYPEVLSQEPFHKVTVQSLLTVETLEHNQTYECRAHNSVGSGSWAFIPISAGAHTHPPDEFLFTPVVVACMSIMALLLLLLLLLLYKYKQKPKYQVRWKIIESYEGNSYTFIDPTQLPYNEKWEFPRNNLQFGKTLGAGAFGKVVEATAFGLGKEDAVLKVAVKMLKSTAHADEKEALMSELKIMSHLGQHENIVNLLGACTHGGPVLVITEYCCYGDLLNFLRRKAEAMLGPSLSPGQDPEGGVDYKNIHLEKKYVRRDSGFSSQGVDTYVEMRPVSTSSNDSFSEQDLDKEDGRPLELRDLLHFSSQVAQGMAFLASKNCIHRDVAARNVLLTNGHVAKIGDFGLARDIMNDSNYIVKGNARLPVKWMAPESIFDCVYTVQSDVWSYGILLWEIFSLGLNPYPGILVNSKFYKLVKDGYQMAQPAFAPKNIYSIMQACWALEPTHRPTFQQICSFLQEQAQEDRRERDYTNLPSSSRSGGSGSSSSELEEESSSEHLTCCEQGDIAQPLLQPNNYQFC
# Chain of Serine/threonine-protein kinase PLK1 (Homo sapiens) (P53350 whole entry): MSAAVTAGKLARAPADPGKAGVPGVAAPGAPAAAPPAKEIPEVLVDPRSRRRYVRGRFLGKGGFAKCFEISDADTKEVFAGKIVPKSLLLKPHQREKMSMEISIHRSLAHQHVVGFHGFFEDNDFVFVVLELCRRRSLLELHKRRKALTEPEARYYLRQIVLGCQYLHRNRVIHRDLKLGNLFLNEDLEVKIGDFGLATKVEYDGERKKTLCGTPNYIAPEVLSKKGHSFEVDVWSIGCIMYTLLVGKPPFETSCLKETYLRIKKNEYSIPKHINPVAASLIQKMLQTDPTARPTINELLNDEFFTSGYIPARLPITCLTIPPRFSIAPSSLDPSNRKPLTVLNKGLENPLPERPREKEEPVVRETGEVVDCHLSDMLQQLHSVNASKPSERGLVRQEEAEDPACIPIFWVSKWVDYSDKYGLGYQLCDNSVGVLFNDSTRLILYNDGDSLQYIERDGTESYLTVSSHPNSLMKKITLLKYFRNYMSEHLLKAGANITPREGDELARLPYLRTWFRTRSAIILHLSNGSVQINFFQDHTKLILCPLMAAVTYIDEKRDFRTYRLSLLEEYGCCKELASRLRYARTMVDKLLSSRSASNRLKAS
# Chain of Vascular endothelial growth factor receptor 3 (Homo sapiens) (P35916 whole entry): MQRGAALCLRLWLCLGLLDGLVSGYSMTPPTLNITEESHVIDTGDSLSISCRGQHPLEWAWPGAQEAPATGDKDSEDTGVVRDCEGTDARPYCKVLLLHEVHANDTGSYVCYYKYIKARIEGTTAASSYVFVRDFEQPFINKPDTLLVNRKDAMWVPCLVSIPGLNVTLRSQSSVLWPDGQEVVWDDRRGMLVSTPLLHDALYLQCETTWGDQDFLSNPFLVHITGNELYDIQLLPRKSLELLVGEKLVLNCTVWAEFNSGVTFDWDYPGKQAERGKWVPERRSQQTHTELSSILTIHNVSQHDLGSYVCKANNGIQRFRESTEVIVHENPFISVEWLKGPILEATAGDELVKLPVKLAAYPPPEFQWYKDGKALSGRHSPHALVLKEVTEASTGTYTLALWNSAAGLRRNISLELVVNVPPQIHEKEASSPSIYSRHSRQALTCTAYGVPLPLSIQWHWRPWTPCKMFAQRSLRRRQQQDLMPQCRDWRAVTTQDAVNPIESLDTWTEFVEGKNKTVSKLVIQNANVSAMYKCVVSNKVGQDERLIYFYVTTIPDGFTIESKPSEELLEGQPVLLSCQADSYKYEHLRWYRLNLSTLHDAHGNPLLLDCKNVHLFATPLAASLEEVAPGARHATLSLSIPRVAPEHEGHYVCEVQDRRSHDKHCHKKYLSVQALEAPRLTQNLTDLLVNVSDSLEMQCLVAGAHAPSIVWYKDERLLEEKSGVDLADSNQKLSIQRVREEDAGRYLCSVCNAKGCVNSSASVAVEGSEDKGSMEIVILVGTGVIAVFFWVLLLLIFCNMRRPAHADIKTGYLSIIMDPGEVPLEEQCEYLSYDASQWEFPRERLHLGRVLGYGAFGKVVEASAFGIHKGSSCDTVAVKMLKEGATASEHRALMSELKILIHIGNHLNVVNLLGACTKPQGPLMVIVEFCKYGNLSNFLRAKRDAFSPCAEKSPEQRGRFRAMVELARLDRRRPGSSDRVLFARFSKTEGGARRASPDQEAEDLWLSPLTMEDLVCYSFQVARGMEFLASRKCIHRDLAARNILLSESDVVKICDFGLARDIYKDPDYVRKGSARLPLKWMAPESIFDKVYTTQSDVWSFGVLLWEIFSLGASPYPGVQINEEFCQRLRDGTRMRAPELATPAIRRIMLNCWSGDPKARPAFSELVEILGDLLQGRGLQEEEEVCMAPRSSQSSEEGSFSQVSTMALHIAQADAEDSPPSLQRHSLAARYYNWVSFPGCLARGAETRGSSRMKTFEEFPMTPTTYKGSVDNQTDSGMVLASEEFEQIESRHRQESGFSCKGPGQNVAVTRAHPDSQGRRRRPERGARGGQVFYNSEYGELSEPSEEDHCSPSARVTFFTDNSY
structure (smiles),measurement,setting,value
COC(=O)Nc1nc2ccc(Oc3ccc(NC(=O)Nc4cc(C(F)(F)F)ccc4F)cc3)cc2s1,inhibition,[1],-1.19%
same,inhibition,[2],1.14%
same,inhibition,[3],1.38%
same,inhibition,[4],-0.09%
same,inhibition,[5],0.69%
same,inhibition,[6],-1.08%
same,inhibition,[7],-4.58%
same,inhibition,[8],1.35%
same,inhibition,[9],0.53%
same,inhibition,[10],-1.57%
same,inhibition,[11],-3.04%
same,inhibition,[12],1.23%
same,inhibition,[13],0.38%
same,inhibition,[14],0.59%
same,inhibition,[15],13.5%
same,inhibition,[16],10.4%
same,inhibition,[17],52.8%
same,inhibition,[18],2.52%
same,inhibition,[19],39.1%
same,inhibition,[20],6.49%
